Results: PubChem BioAssay AID2283302 (EPA ToxCast)
Inconclusive results are not listed. The source made the active and inactive calls. Rule for the calls: active = hit-call score of the fitted dose curve at least 0.9, where 1 is the maximum; inconclusive = response in the unintended direction; inactive = score below 0.9.

Target: rat Gamma-HydroxyButyrate Receptor (GHB), Tspan17 (gene 306771) (UniProt Q4V8E0)
Test: NVS_GPCR_rGHB: NovaScreen (NVS) G Protein-Coupled Receptor Assay for rat Gamma-HydroxyButyrate Receptor (GHB)
Method: NVS_GPCR_rGHB is a biochemical, single-readout assay that uses extracted gene-proteins from Rat forebrain in a tissue-based cell-free assay. Measurements were taken 1 hour after chemical dosing in a 48-well plate.NVS_GPCR_rGHB is one of one assay component(s) measured or calculated from the NVS_GPCR_rGHB assay. It is designed to make measurements of radioligand binding, a form of binding reporter, as detected with scintillation counting signals by Filter-based radiodetection technology.Data from the assay component NVS_GPCR_rGHB was analyzed into 1 assay endpoint. This assay endpoint, NVS_GPCR_rGHB, was analyzed in the positive analysis fitting direction relative to DMSO as the negative control and baseline of activity. Using a type of binding reporter, loss-of-signal activity can be used to understand changes in the binding as they relate to the gene Tspan17. Furthermore, this assay endpoint can be referred to as a primary readout, because the performed assay has only produced 1 assay endpoint. To generalize the intended target to other relatable targets, this assay endpoint is annotated to the gpcr intended target family, where the subfamily is metabotropic glutamate receptor.
Binding assays used specific radioligands (tritiated, iodinated) with non-radioactive competitive displacement ligands in agonist or antagonist protocols (as indicated) and various reference compounds and inhibitors to titrate specific binding to receptors and transporters. Most enzyme assays (CYPs, kinases, phosphatases, proteases, HDACs) used recombinant protein and specific substrates (fluorescence mostly, some colorimetric and radioactive) and inhibitors, followed by a biochemical separation of substrate and product. All assays for the biochemical HTS were initially run in duplicate at a single concentration (10 uM for CYP450 assays and 25 uM for all others). Assay-chemical combinations meeting a pre-defined threshold (e.g., 30% inhibition and other criteria defined below) were then run in singleton concentration-response format with maximum concentration of 20 uM for CYPs and 50 uM for all others. Each assay was run with positive and negative controls, and concurrent controls on every plate. The follow-up (secondary) screen tested active chemical-pairs in concentration series, as well as a few additional assays not tested in the primary screen, some selected negative inactives, and several cases re-run in the concentration series for confirmatory purposes.

Sequence of rat Gamma-HydroxyButyrate Receptor (GHB), Tspan17 (gene 306771) (Q4V8E0 whole entry, looked up): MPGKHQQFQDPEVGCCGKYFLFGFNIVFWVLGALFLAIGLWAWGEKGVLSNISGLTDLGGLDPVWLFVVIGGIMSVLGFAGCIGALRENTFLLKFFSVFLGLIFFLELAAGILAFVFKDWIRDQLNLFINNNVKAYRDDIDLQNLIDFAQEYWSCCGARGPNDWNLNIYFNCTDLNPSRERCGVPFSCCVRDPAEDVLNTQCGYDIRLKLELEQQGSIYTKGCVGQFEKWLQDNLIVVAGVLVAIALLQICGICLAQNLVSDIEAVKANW

SMILES | outcome | AC50
O=C(O)c1cccc(N(Cc2cccnc2)c2ccc(OC(F)F)c(OC(F)F)c2)c1 | inactive | 
Cn1c(=O)cc(Oc2ccc(F)cc2F)c2cnc(NCC(C)(C)O)nc21 |  | 0.166 µM (active)
Cc1cccc(Nc2cc(Cl)nc(SCC(=O)O)n2)c1C |  | 19.2 µM (active)
COC(=O)CSc1cc(N=c2sc(=O)n3n2CCCC3)c(F)cc1Cl | inactive | 
